Laboratory results reported in PubChem BioAssay.
Activity calls are given as the source filed them.

Experiments:
[1] = test system: XIP peptide (Xip251-270) binding; assay: XIP fragment 251-270 binding compounds – biochemical, small-molecule microarray, fluorescence 635/667 nm, 0.1 µg/mL protein, primary screen (AID 1182); conditions: fluorescent protein binding, 635 nm, higher = more signal, called active from +8 up or from −8 down
XIP peptide (Xip251-270) = assay: compounds binding XIP fragment 251-270 – biochemical, small-molecule microarray, fluorescence 635/667 nm, 0.5 µg/mL protein, primary screen (AID 1183); conditions: fluorescence 635 nm, higher = more signal
[2] = blood-stage malaria parasite viability loss – strain 3D7, DAPI fluorescence, 100 nL, primary screen (AID 1184);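 also: parasites grown inside human red blood cells in medium with human serum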; conditions: P. falciparum 3D7 growth, 3 d, higher = more signal
[3] = target: Homeobox protein Hox-A13 (Mus musculus) (UniProt Q62424); assay: disruptors of Hoxa13 oligonucleotide interaction – biochemical, fluorescence polarization, labeled oligonucleotide, primary screen (AID 1185); conditions: Hoxa13:DNA binding, 15 min, higher = more signal, called active from +8 up or from −8 down
Sequence of Homeobox protein Hox-A13 (Mus musculus) (Q62424 whole entry, looked up): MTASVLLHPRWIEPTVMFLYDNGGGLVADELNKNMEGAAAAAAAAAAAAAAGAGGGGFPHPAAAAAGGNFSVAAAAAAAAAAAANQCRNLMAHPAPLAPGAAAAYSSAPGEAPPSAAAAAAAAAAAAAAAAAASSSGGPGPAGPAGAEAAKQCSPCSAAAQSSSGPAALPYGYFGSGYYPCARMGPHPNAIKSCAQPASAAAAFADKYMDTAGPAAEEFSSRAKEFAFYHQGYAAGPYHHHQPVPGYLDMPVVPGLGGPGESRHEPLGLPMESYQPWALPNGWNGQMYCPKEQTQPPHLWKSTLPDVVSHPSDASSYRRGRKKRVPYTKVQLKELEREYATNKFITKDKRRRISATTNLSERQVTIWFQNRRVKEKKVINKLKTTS

Row | Compound | composite z-score [1] | composite z-score (XIP peptide (Xip251-270)) | z-score [2] | z-score [3]
1 | C=CC[C@@H]1C=C[C@H](ON=C(C)CCN2CCCc3nc(C)c(C)cc32)[C@@H](CO)O1 | 1.59 (inactive) | 0.241 | -2.16 | -7.32 (inactive)
2 | C[C@@H]1CC[C@H]2C(=O)O[C@@H](CN=[N+]=[N-])CN2[C@H]1c1ccc(Br)cc1 | 0.223 (inactive) | 0.688 | -1.72 | -0.917 (inactive)
3 | CCOC(=O)[C@H](Cc1ccccc1)NC(=O)CCC1CC(OC(=O)NCc2ccc3c(c2)OCO3)CC2(CCCC(COC(=O)NCCCN3CCCC3=O)O2)O1 (some centres not stated) | 0.112 (inactive) | 0.577 | -1.87 | -3.13 (inactive)
4 | COC(=O)[C@H](C)NC(=O)CCC1CC(OC(=O)NCc2ccc3c(c2)OCO3)CC2(CCCC(COC(=O)NCCCN3CCCC3=O)O2)O1 (some centres not stated) | 0.045 (inactive) | 0.612 | -1.84 | -5.61 (inactive)
5 | COC(=O)[C@@H]1CC[C@H](C)[C@@H](c2ccc(Br)cc2)N1C[C@H](O)CN=[N+]=[N-] | 1.12 (inactive) | -0.135 | -0.637 | -2.93 (inactive)
6 | CCC1=NOC(CCC2CC(OC(=O)NCc3cccc4c3OCO4)CC3(CCCC(COC(=O)NCCc4ccc(Cl)cc4)O3)O2)C1 (configuration not stated) | 0.214 (inactive) | 0.855 | -0.184 | -2.58 (inactive)
7 | Cc1ccc(S(=O)(=O)N[C@@H]2COC(=O)CC=C[C@@H](C)[C@H](NS(=O)(=O)c3ccc(C)cc3)COC(=O)[C@H](C)NC(=O)CC=C[C@H]2C)cc1 | -0.668 (inactive) | -0.564 | -0.196 | -1.11 (inactive)
8 | CO[C@@H]1COC(=O)[C@H](CCSC)NC(=O)CC=C[C@@H](C)COC(=O)[C@@H]2CCCN2C(=O)CC=C[C@H]1C | 0.665 (inactive) | 0.352 | -0.494 | 0.213 (inactive)
